# Calls of active or inactive are those of the source. Unless noted, how the calls were made is not given here.
# Legend:
# [1] = compound effects on lung adenocarcinoma cell viability – A549, calcein-AM fluorescence, 48 h, basal, profiling panel (AID 1162); details: higher = more signal; further: test concentration not given here
# [2] = compound effects on differentiated 3T3-L1 adipocyte viability – cell-based, 3T3-L1 adipocytes, calcein-AM fluorescence, 48 h, basal, profiling panel (AID 1163); details: 3T3-L1 adipocytes viability, higher = more signal; further: test concentration not given here
# [3] = compound effects on hepatocellular carcinoma cell viability – HepG2, calcein-AM fluorescence, 48 h, basal, profiling panel (AID 1164); details: higher = more signal; further: test concentration not given here
# [4] = compound effects on multiple myeloma cell viability – MM1S, calcein-AM fluorescence, 48 h, basal, profiling panel (AID 1165); details: higher = more signal;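 further: viability of MM1S multiple myeloma cells under basal unstimulated conditions; test concentration not given here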
# [5] = calcein-AM signal in unstimulated myeloma cells – cell-based, calcein-AM fluorescence, 48 h, PK04 Diversity Set, profiling panel (AID 1166); details: RPMI8226 myeloma viability, higher = more signal;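 further: cells grown under basal conditions without added stimulus; test concentration not given here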
# [6] = JC-1 mitochondrial signal, unstimulated HepG2 cells – cell-based, JC-1 fluorescence, 24 h, 100 nL compound, profiling panel (AID 1167); details: HepG2 mitochondrial potential, higher = more signal; further: test concentration not given here
# [7] = JC-1 mitochondrial signal, unstimulated adipocytes – cell-based, JC-1 fluorescence, 3T3-L1 adipocytes, 24 h, 100 nL compound, profiling panel (AID 1168); details: JC-1 mitochondrial fluorescence, higher = more signal, called active from +8 up or from −8 down; further: test concentration not given here
# [8] = JC-1 mitochondrial signal, unstimulated myeloma cells – cell-based, JC-1 fluorescence, RPMI8226, 24 h, 100 nL compound, profiling panel (AID 1169); details: JC-1 mitochondrial potential fluorescence, higher = more signal; further: test concentration not given here
# [9] = JC-1 mitochondrial signal, unstimulated MM1S myeloma – cell-based, JC-1 fluorescence, 24 h, 100 nL compound, profiling panel (AID 1170); details: MM1S mitochondrial potential, higher = more signal; further: test concentration not given here
# [10] = resazurin metabolic signal in A549 cells – cell-based, resazurin fluorescence, 24 h, PK04 Diversity Set, profiling panel (AID 1171); details: A549 viability, higher = more signal, called active from +8 up or from −8 down; further: test concentration not given here
# [11] = resazurin metabolic signal in HepG2 cells – cell-based, resazurin fluorescence, 24 h, PK04 Diversity Set, profiling panel (AID 1172); details: HepG2 viability, higher = more signal; further: test concentration not given here
# [12] = budding yeast growth changes without added modifier – OD600, strain BY4716, 24 h, basal condition, primary screen (AID 1173); details: S. cerevisiae BY4716 growth, OD600, 24 h; higher = more signal, called active from +8 up or from −8 down
# [13] = viability profiling in MM1S myeloma cells – cell-based, resazurin fluorescence, basal, 24 h, PK04 Diversity Set, profiling panel (AID 1174); details: higher = more signal, called active from +8 up or from −8 down; further: test concentration not given here
# [14] = biological target: Dihydroorotate dehydrogenase (quinone), mitochondrial (Plasmodium falciparum (isolate 3D7)) (UniProt Q08210); test: inhibition of P. falciparum DHODH – biochemical, C-terminal His tag, absorbance 600 nm, primary screen (AID 1175); details: PfDHODH enzyme, DCIP absorbance 600 nm; higher = more signal, called active from +8 up or from −8 down;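 further: recombinant parasite enzyme with a five histidine tag at its C terminus; test concentration not given here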
# [15] = inhibition of PAO1 biofilm formation – strain PAO1, LB-PBS medium, absorbance 600 nm, primary screen (AID 1176); further: test concentration not given here; details: P. aeruginosa PAO1 growth/biofilm, A600, 12 h; higher = more signal
# [16] = growth modulation of vineyard yeast isolate – strain RM11-1a, OD600, basal, 24 h, primary screen (AID 1177);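 further: cultures grown under basal conditions with no added stressor; test concentration not given here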; details: S. cerevisiae RM11-1a growth, OD600, 24 h; higher = more signal, called active from +8 up or from −8 down
# [17] = growth of efflux-deficient E. coli DRC39 – strain DRC39, OD650, 24 h, E. coli filamentation inducers, primary screen (AID 1178);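 further: growth measured as culture turbidity by optical density at 650 nm; test concentration not given here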; details: E. coli DRC39 acrAB, higher = more signal, called active from +8 up or from −8 down
# [18] = growth of efflux-deficient E. coli DRC39 – strain DRC39, OD650, 48 h, E. coli filamentation inducers, primary screen (AID 1179);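 further: screen aims at cell division blockers that make cells filament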; details: E. coli DRC39 delta-acrAB growth, higher = more signal, called active from +8 up or from −8 down
# [19] = viability profiling in RPMI8226 myeloma cells – cell-based, resazurin fluorescence, basal, 24 h, PK04 Diversity Set, profiling panel (AID 1180); details: higher = more signal;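 further: RPMI8826 multiple myeloma cell line at 5000 cells per well; test concentration not given here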
# [20] = biological target: E3 ubiquitin-protein ligase XIAP (Homo sapiens) (UniProt P98170); test: small molecules binding XIAP protein – biophysical, small-molecule microarray, fluorescence 635 nm, primary screen (AID 1181); details: higher = more signal;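 further: score merges 667 nm emission and signal to noise over triplicate slides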
# E3 ubiquitin-protein ligase XIAP (Homo sapiens), sequence (P98170 whole entry, looked up): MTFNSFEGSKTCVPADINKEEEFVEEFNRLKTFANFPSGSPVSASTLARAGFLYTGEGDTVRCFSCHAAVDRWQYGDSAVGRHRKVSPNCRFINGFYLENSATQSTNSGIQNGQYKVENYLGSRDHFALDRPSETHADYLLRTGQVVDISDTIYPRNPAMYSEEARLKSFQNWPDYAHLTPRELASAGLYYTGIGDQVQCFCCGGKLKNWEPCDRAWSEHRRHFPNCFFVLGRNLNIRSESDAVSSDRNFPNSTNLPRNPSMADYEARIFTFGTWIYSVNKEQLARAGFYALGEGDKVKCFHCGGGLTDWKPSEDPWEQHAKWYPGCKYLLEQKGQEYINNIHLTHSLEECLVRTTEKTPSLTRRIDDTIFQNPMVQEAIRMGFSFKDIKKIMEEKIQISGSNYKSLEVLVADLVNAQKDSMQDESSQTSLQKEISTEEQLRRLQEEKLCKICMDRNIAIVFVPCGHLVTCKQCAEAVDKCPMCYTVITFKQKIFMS
# Dihydroorotate dehydrogenase (quinone), mitochondrial (Plasmodium falciparum (isolate 3D7)), sequence (Q08210 whole entry, looked up): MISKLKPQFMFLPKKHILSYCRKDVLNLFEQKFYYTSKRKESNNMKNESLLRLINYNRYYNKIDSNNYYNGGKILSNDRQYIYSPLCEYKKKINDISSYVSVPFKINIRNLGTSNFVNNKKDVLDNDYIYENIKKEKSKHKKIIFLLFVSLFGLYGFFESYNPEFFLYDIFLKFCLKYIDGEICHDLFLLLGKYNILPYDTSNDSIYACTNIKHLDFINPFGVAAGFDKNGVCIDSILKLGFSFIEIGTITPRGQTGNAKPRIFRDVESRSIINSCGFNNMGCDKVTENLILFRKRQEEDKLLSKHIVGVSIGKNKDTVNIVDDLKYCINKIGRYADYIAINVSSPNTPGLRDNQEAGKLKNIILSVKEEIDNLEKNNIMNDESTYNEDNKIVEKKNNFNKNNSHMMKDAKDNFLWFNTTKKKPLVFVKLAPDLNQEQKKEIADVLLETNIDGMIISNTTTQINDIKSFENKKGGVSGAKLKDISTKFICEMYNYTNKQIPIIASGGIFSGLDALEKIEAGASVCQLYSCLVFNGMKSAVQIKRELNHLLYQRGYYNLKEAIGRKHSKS
SMILES,z-score [1],z-score [2],z-score [3],z-score [4],z-score [5],z-score [6],z-score [7],z-score [8],z-score [9],z-score [10],z-score [11],z-score [12],z-score [13],composite z-score [14],z-score [15],z-score [16],z-score [17],z-score [18],z-score [19],composite z-score [20]
COc1ccccc1CN1C(=O)c2ccccc2[C@@]2(Cc3ccccc3N(CC(F)(F)F)C2=O)[C@@H]1c1ccc(CO)cc1,-0.912,-0.744,0.162,0.291,-0.956,-0.505,-0.363 (inactive),-0.0759,-0.946,-0.682 (inactive),-0.108,0.981 (inactive),-0.987 (inactive),-11.7 (active),0.723 (inactive),0.36 (inactive),0.224 (inactive),0.499 (inactive),-0.624,0.0819
O=C1O[C@H](c2ccccc2)[C@H](c2ccccc2)N2[C@H]1[C@@H](C(=O)O)[C@]1(C(=O)Nc3ccc(C#CC4=CCCCC4)cc31)[C@H]2c1ccc(O)cc1,0.576,-0.029,0.85,-3.14,-2.25,-3.42,0.0262 (inactive),-1.03,-0.657,0.391 (inactive),-0.176,-1.73 (inactive),0.248 (inactive),-4.56 (inactive),1.42 (inactive),0.168 (inactive),-0.448 (inactive),-0.174 (inactive),-0.0705,0.0938
CC(C)C(CO)N1C(=O)[C@@H]2C3C(=O)OCCC/C=C\[C@H]3OC23C=CCN(C(C)(C)C)C(=O)[C@@H]13 (stereo not given in full),-0.444,-0.496,-0.972,0.724,0.851,-0.3,0.306 (inactive),0.0508,-0.351,-0.265 (inactive),-0.263,0.463 (inactive),-0.428 (inactive),-1.85 (inactive),-0.0711 (inactive),-0.348 (inactive),0.235 (inactive),0.129 (inactive),-0.489,-0.204
CCOC(=O)C[C@H]1[C@H](OC(=O)c2cc3ccccc3oc2=O)[C@@H](NC(=O)c2ccc(-c3ccccc3)cc2)c2cc(OCCCO)ccc2N1C(=O)c1ccc2ccccc2n1,0.224,0.198,1.25,0.0181,0.624,0.259,-0.023 (inactive),0.174,-0.122,0.73 (inactive),0.867,0.753 (inactive),0.389 (inactive),-0.0286 (inactive),-0.0218 (inactive),1.54 (inactive),0.97 (inactive),0.211 (inactive),0.0692,0.023
[N-]=[N+]=Nc1ccccc1C[C@]1(C(=O)N2CCOCC2)N=C(c2ccc(OCCCO)cc2)O[C@H]1c1ccccc1,0.375,0.854,1.58,-0.35,-0.911,1.99,1.18 (inactive),-1.18,-0.438,0.0917 (inactive),1.32,-0.576 (inactive),-1.25 (inactive),0.404 (inactive),-0.608 (inactive),1.05 (inactive),1.11 (inactive),0.356 (inactive),0.101,0.0761
O=C(NCC(F)(F)F)[C@@H]1c2ccccc2C(=O)N(Cc2ccc(OC(F)(F)F)cc2)[C@H]1c1ccc(CO)cc1,0.0723,-0.302,-0.27,-0.404,-0.207,1.66,0.506 (inactive),0.941,-0.54,1.01 (inactive),1.09,-1.13 (inactive),0.482 (inactive),-0.504 (inactive),-0.177 (inactive),0.0971 (inactive),0.504 (inactive),0.632 (inactive),1.04,0.104
CC(C)C(=C=CC[C@H](O)c1cccc(OCCO)c1)C[C@H](O)c1cc(Cl)cc(Cl)c1O,-0.105,-0.903,0.142,-1.67,0.205,0.00345,0.375 (inactive),-0.527,-0.826,1.01 (inactive),0.84,-4.38 (inactive),0.0849 (inactive),-0.0151 (inactive),0.33 (inactive),0.233 (inactive),0.889 (inactive),0.709 (inactive),1.61,-0.16
C=CCC(OC(C)=O)[C@@H]1[C@@H](N(Cc2ccc(-c3cccc(C(F)(F)F)c3)o2)C(=O)c2ccc(-c3ccccc3)cc2)c2cc(OCCCO)ccc2N1C(=O)c1ccc2ccccc2n1 (stereo not given in full),-0.157,0.585,-0.474,0.0887,0.458,2.07,-0.572 (inactive),0.378,-0.0621,0.264 (inactive),-0.0845,1.59 (inactive),0.328 (inactive),-0.32 (inactive),0.857 (inactive),0.859 (inactive),-0.347 (inactive),-0.302 (inactive),-0.556,-0.152
CN(C)CCCNC(=O)[C@@H]1c2ccccc2C(=O)N(Cc2ccccc2Cl)[C@H]1c1ccc(CO)cc1,0.904,0.841,0.112,-0.147,-0.872,1.5,0.517 (inactive),0.114,0.599,0.508 (inactive),0.248,-0.433 (inactive),0.608 (inactive),0.411 (inactive),0.0561 (inactive),-0.39 (inactive),0.206 (inactive),-0.2 (inactive),0.179,-0.02
O=C(N1CCCCC1)[C@@]1(CCS(=O)(=O)c2ccccc2)COC(c2ccc(OCCCO)cc2)=N1,0.606,-0.609,0.299,-1.03,0.0963,0.147,-0.328 (inactive),-1.13,-1.16,0.327 (inactive),-0.27,-0.22 (inactive),-1.52 (inactive),-0.0606 (inactive),0.258 (inactive),-0.008 (inactive),0.196 (inactive),0.21 (inactive),-0.675,0.0942
CCCNC(=O)[C@@]1(c2ccc([N+](=O)[O-])cc2)CC(=O)N(C2CCCCC2)[C@@H]1c1ccc(CO)cc1,0.663,0.29,0.196,-0.409,0.46,0.536,-1.19 (inactive),-0.506,0.773,1.13 (inactive),-0.347,0.262 (inactive),0.411 (inactive),0.666 (inactive),0.304 (inactive),1.83 (inactive),0.117 (inactive),-0.194 (inactive),0.543,-0.173
COCCCNC(=O)[C@@]1(Cc2ccccc2N=[N+]=[N-])N=C(c2ccc(OCCCO)cc2)O[C@H]1c1ccccc1,-1.07,0.538,-0.412,-1.41,-2.78,1.02,1.27 (inactive),-1.03,-0.34,0.308 (inactive),-0.0132,-0.632 (inactive),-0.681 (inactive),0.328 (inactive),0.441 (inactive),-0.115 (inactive),0.987 (inactive),-0.325 (inactive),-0.647,0.234
CN(C)C(=O)C1N=C(c2ccc(OCCCO)cc2)N(c2ccccc2)O1 (stereo not given),0.676,-0.214,0.411,0.237,-0.254,0.261,0.756 (inactive),-0.0214,-0.911,0.304 (inactive),0.244,-1.29 (inactive),0.689 (inactive),-1.01 (inactive),-0.841 (inactive),0.353 (inactive),1.16 (inactive),1.56 (inactive),0.271,-0.181
O=C(NCCCCCNC(=O)/C(Cc1ccccc1)=N/O)OCc1ccccc1,1.54,0.989,-0.756,-0.781,0.476,-0.348,0.627 (inactive),0.567,-0.877,0.766 (inactive),0.619,-3.54 (inactive),0.63 (inactive),-0.713 (inactive),0.695 (inactive),-1.21 (inactive),1.92 (inactive),1.42 (inactive),1.09,-0.253
O=C1N(Cc2ccccc2)Cc2ccccc2[C@@H]2OC(c3ccc(OCCCO)cc3)=N[C@]12CCS(=O)(=O)c1ccccc1,0.589,-1.46,0.151,-1.25,-1.08,-0.565,0.676 (inactive),-1.14,-0.156,0.403 (inactive),-0.121,0.691 (inactive),-0.772 (inactive),0.094 (inactive),1.91 (inactive),2.33 (inactive),0.153 (inactive),-0.286 (inactive),-0.849,-0.144
CN(C)C(=O)[C@@]1(Cc2ccccc2CN=[N+]=[N-])N=C(c2ccc(OCCCO)cc2)O[C@H]1c1ccccc1CN=[N+]=[N-],-0.446,-0.182,-1.29,-1.42,-3.77,1.11,-1.34 (inactive),-1.12,-2.11,-0.67 (inactive),-1.43,1.12 (inactive),-2.15 (inactive),2.07 (inactive),1.35 (inactive),2.07 (inactive),0.117 (inactive),-0.435 (inactive),-3.29,0.172
O=C1NC(=O)C2C1C=CC(C(O)CCc1ccccc1)N2Nc1ccc(Cl)cc1Cl (stereo not given),-0.308,-0.217,-0.588,-2.19,-1.19,-2.19,-1.75 (inactive),-0.236,-0.0222,-0.768 (inactive),-1.24,-3.34 (inactive),-1.59 (inactive),-0.596 (inactive),0.667 (inactive),-0.385 (inactive),-0.172 (inactive),-0.611 (inactive),-1.77,0.178
CCOC(=O)C1=C[C@@H](c2ccccc2)N(S(=O)(=O)c2ccc(C)cc2)[C@H]1c1ccccc1Cl,-0.968,-0.426,0.0009,-0.938,-0.435,2.6,0.422 (inactive),1.01,0.38,1.09 (inactive),-0.695,2.1 (inactive),-0.898 (inactive),0.268 (inactive),0.244 (inactive),2.01 (inactive),-0.581 (inactive),-0.591 (inactive),-1.88,-0.136

# — PubChem BioAssay
